One experiment concerns the target CD27. The experiment can be described thus: pooled miR-30 sensor sort-seq; sequence = guide strand. The note with it: shRNA.
With TTGATCTATATTTCCTTCGTTG, the sensor-assay potency score (higher = more potent) was -0.282. Still for that read-out and setting: next, AAGGATGCGAATAAAATCGGAG: -0.423; TTTGATCTATATTTCCTTCGTT: 0.393.

As to TATATTTCCTTCGTTGATGGAG, the sensor-assay potency score (higher = more potent) is -0.211. On the same count and under the same terms, next, TGTAACGACAAGGCTCTGCAGG: -0.28. The same measure, in the same setting: next, TTGTTTGATCTATATTTCCTTC: -0.475.

The target in a further experiment is CD300E. The experiment is described as above. Particulars: shRNA.
TTTTGGGTCAACACCTCCCCGG displayed a sensor-assay potency score (higher = more potent) of -0.887. Same read-out and setting: next, ATACTGACACCACACTGTCAGA: -1.71; ACTGTCTGAATTTTGCACCAGT: -0.28; TTGGTCTCCACAATGCTCTCAC: 0.408. Consider TGAATTTTGGGTCAACACCTCC, for which the sensor-assay potency score (higher = more potent) was -1.03. Same read-out and setting: next, TCACATGACGTGTCGTACTGTC: 0.205. The same measure, in the same setting: the figure for TGGTCTCTGATGGACACGCGGC is -1.67.

For TTTGGGTCAACACCTCCCCGGT, the sensor-assay potency score (higher = more potent) is -1.29. The sequence ATCATCTTCATTGAGGTTCTGC registered a sensor-assay potency score (higher = more potent) of 0.407. ATGACGTGTCGTACTGTCCTCG yielded a sensor-assay potency score (higher = more potent) of -0.632.

In the case of TTGGGGTTGTAATTGCTGGGGA, the sensor-assay potency score (higher = more potent) was -0.0469.

The sequence TTGTACATGCTCTCATACTGAC gave a sensor-assay potency score (higher = more potent) of -0.406.

The next experiment addresses CD300LG. Described as above. The note with it: shRNA.
Regarding TTTTCTTCATCATTTTTCCAAA, the sensor-assay potency score (higher = more potent) was -1.26.

As to TATCCCTGCAATGTGCACCTGA, the sensor-assay potency score (higher = more potent) worked out at 0.23. TTCCTGCACCAGTACTTCCGGT displayed a sensor-assay potency score (higher = more potent) of -1.16. The same measure, in the same setting: the figure for TCCTGCACCAGTACTTCCGGTG is -1.28; for TCTGTGTTAGACACCTACGTGC it is 0.23; for TAGATGGTGCCAGAGCAGCGAG it is -1.7. Same read-out and setting: next, TTCCCTGTAGGTGCACTGCAGG: -0.985; TTCTACTTTTCTCTCTAGCCAC: -0.61; TCTTCTGCATAGATGGTGCCAG: -0.529. On the same count and under the same terms, the figure for TTGGTGTCGCAGACAGAGCAGA is -1.29. Consider TCTTCTTCTGCATAGATGGTGC, for which the sensor-assay potency score (higher = more potent) is -0.808. On to TTCTTCTTCTGCATAGATGGTG, for which the sensor-assay potency score (higher = more potent) is -0.287.

The target of a further experiment is CD320. The description is as above. The note with it: shRNA.
For TTCCGGGAGGATCTCATTGGTT, the sensor-assay potency score (higher = more potent) was -1.44. Same read-out and setting: the figure for TCCACAGCCGAGCTCGTCGCTG is -1.78; for TTCTGTTCTGACAGCAGCAGGG it is -0.457; for AATGCAGTCATCGCTCAGCGTG it is -1.16. TAGTCCGAGGCCGAGCAGCAGC gave a sensor-assay potency score (higher = more potent) of -1.57. In turn, TCTCATTGGTTCCACAGCCGAG gave a sensor-assay potency score (higher = more potent) of -1.57.

With ATGCAGTCATCGCTCAGCGTGC, the sensor-assay potency score (higher = more potent) is -1.64.

As to TTGCGCAGTTTCTTGTCAGTTC, the sensor-assay potency score (higher = more potent) was -0.101.

TCGCTGCAGTCCAAGTCCCTGT showed a sensor-assay potency score (higher = more potent) of -1.39. With TCATCGCTGCCATCGCTGCAGT, the sensor-assay potency score (higher = more potent) was -1.32.
Also: reference of the scale not given here.
